Among all 350,000 compounds or so, about 2,400 (0.69%) were called active. Rule as the data show it: active = inhibition above about 41%; inconclusive = no clear call, values can overlap the other calls; inactive = below that. Many of the other results were omitted from the sample, so actives are more common in it than they were.

This assay in a line: EBV LMP1-driven NF-kappaB luciferase reporter inhibitors, primary screen, cell-based, luminescence, single point (AID 504558).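 Also: 0% = neutral control wells and 100% = reference inhibitor control.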 The settings on record: LMP1-induced NF-kappaB luciferase reporter cells, at 12.5 µM, hits give high values.
Turning to `O=C(Nc1ccc(Cl)cn1)c1ccccc1-c1ccccc1`, the inhibition – broadly, the relative decrease from the control value, in per cent – is 3.03% (inactive).
On to `C[C@H]1CN([C@@H](C)CO)C(=O)CCCn2cc(nn2)CO[C@@H]1CN(C)S(=O)(=O)c1ccc(-c2ccccc2)cc1`, for which the inhibition was 1.8% (inactive).
To `C[C@@H]1CN([C@H](C)CO)C(=O)c2cc(Br)cnc2O[C@@H]1CN(C)Cc1cncnc1` belongs -0.147% (inactive).
Regarding `Cc1ccc(-c2cc(C(=O)NCc3cn(C)nc3C)c3cc(Br)ccc3n2)cc1`, the inhibition was -3.18% (inactive).
Turning to `CSc1nnc2ccc(-c3ccc(C)cc3)nn12`, the inhibition is 2.32% (inactive).
Take `CC1C(=O)N(Cc2cn(CC3CCCCC3)nn2)CCS(=O)(=O)N1Cc1ccc(-c2cccc(N(C)C)c2)cc1` (centres undefined): the inhibition is 6.34% (inactive).
`O=C(CSc1c2c(nc3ccc(Cl)cc13)CCCC2)NCc1ccco1`: the inhibition is 19.1% (inactive).
With `Cc1cc(Nc2ccc(Br)cc2)nc2ccccc12`, the inhibition was -19.5% (inactive).
With `COc1ccc(C(=O)NC2CCCc3c2cnn3-c2cccc(C)c2C)c(OC)n1` (centres undefined) the figure was 47.8% (active); with `CCN(CC)C(=O)C1=C(C)N(Cc2ccccc2)C(=O)C(CC(=O)NC(c2ccccc2)c2ccccc2)C1` (centres undefined), 2.92% (inactive).
`Cc1nc(SCc2ccc(F)cc2)c([N+](=O)[O-])[nH]1`: the inhibition was 2.2% (inactive).
As to `NC(=S)NN=Cc1ccc(OC(=O)COc2cc(Cl)c(Cl)cc2Cl)cn1`, the inhibition was 12.2% (inactive).
With `Clc1cccc(-c2nc(NCC3CCCO3)c3ccccc3n2)c1` (centres undefined) the figure was -0.333% (inactive); with `Cc1ccc(/C=N/NC(=O)C2=NNC(c3ccccc3)(c3ccccc3)C2)c(O)c1`, 61.6% (active); with `CC(=O)Nc1ccc(C=Cc2ccc([N+](=O)[O-])cc2)cc1`, -20.1% (inactive).
With `CNC(=O)c1csc(Cc2c(Cl)sc3ccc(Cl)cc23)n1`, the inhibition was 54.8% (active).
With `CC1c2nc3ccccc3n2C(CC(=O)NCCCN2CCOCC2)C(=O)N1Cc1ccccc1` (centres undefined) the figure was 0.985% (inactive); with `COc1cccc(/C=C/C(=O)Nc2ccc3c(c2)OCCO3)c1`, 58.7% (active); with `Cc1ccc(-c2cc(N)on2)cc1`, -11.1% (inactive).
For the compound `Cc1ccccc1NC(=O)Cc1nc(COC(=O)C(C)(C)Oc2ccc(Cl)cc2)cs1`, the inhibition was -2.11% (inactive).
With `O=C(O)C1=C(C(=O)O)C2CCC1C2` the figure was -22.4% (inactive); with `Cc1cc(C)c2cc(C#N)c(N3CCNCC3)nc2c1`, -5.81% (inactive); with `Cc1cccc(C)c1NC(=O)CNC(=O)c1ccc(N2CCOCC2)c([N+](=O)[O-])c1`, -0.676% (inactive).
To `Cc1cc(N/C=C\C(=O)c2ccc(Cl)c(Cl)c2)no1` belongs -16.1% (inactive); to `COc1ccc(OC(C)C(=O)Nc2cccnc2)cc1` (centres undefined), -0.732% (inactive).
As for `Nc1nc(SCc2ccc([N+](=O)[O-])cc2)c2ncn(C3OC(CO)C(O)C3O)c2n1` (centres undefined), the inhibition was -5.79% (inactive).
With `COc1ccc(-c2csc(Nc3cccc(C)n3)n2)cc1OC` the figure was 56.6% (active); with `N=C1C(c2nc3ccccc3s2)=C(O)CN1NC(=O)c1ccc([N+](=O)[O-])cc1`, -6.15% (inactive); with `C[C@@H]1CN([C@@H](C)CO)C(=O)c2cc(NS(C)(=O)=O)ccc2O[C@@H](C)CCCCO[C@H]1CN(C)C(=O)Nc1ccc2c(c1)OCO2`, -2.68% (inactive).
As for `COCCCn1c(C(=O)NC2CCCCC2)cc2c(=O)n3cccc(C)c3nc21`, the inhibition is 1.22% (inactive).
As to `OCCCNc1nccc(-c2cc(Nc3cccc(Cl)c3)ncn2)n1`, the inhibition is 88.6% (active).
Regarding `CC(C)(C)Nc1nc(-c2ccccn2)nc2ccccc12`, the inhibition is 45.7% (active).
Turning to `Cc1cccc(NC(=O)c2nc(S(=O)(=O)Cc3ccccc3)ncc2Cl)c1`, the inhibition is 19.5% (inactive).
Regarding `O=C(NCc1ccccc1CN1CCCC1)C1CCN(S(=O)(=O)c2ccc(Cl)cc2)CC1`, the inhibition was -3.5% (inactive).
In the case of `COc1ccc(CC(=O)Nc2sc(Cc3ccccc3)c(C)c2C(N)=O)cc1`, the inhibition is 0.44% (inactive).
On to `O=C(Cn1ccc([N+](=O)[O-])n1)NCc1cccs1`, for which the inhibition was -5.11% (inactive).
Turning to `OC(COc1ccc2c(c1)CCC2)CN1CCN(c2cccc(Cl)c2)CC1` (centres undefined), the inhibition is -1.09% (inactive).
With `O=C(N/N=C/C=C/c1ccco1)c1cccs1` the figure was -24.5% (inactive).
For the compound `COc1ccc(CNc2nccs2)cc1`, the inhibition was 8.57% (inactive).
To `O=C(CNC(=O)C(c1ccccc1)c1ccccc1)N/N=C\c1ccc2c(c1)OCO2` belongs -3.07% (inactive).
To `COc1ccc(NC(=O)C(NC(C)=O)C(=O)NCc2ccccc2Cl)cc1` (centres undefined) belongs -2.84% (inactive); to `CC1CCCC(NC(=O)COC(=O)c2ccccc2C(=O)N(C)C2CCCCC2)C1C` (centres undefined), -11.2% (inactive).
In the case of `O=C(C1=C[C@H](c2coc3ccccc3c2=O)C[C@H](OCc2ccc(CO)cc2)O1)N1CCN(Cc2ccccc2)CC1`, the inhibition was 72.5% (active).
Turning to `CC[C@]1(C(=O)OC)[C@H]2C(=O)N(Cc3ccccc3)C(=O)[C@H]2[C@H]2CN=C(SCc3ccc(C#N)cc3)N21`, the inhibition was 61.8% (active).
For `O=C(COc1ccc(S(=O)(=O)N2CCCC2)cc1[N+](=O)[O-])N1CCCCC1`, the inhibition was -1.43% (inactive).
As for `COc1ccc(C(=O)Nc2ccccc2C(=O)N/N=C/c2ccc(O)c(OC)c2)cc1`, the inhibition is 66.5% (active).
Turning to `C[C@H](CO)N1C[C@H](C)[C@@H](CN(C)Cc2ccc3c(c2)OCO3)OCc2cnnn2CCCC1=O`, the inhibition is 4.06% (inactive).
For the compound `Cc1cccc(Nc2nc(NCCO)nc(N3CCCC3)n2)c1`, the inhibition is 7.29% (inactive).
With `COc1ccc(NC(=O)CN2C(=O)NC(C)(c3ccccc3)C2=O)cn1` (centres undefined) the figure was 4.57% (inactive).
Take `O=C(Nc1ccc(N2CCN(C(=O)C3CC3)CC2)cc1)c1cccs1`: the inhibition was 4.6% (inactive).
With `COc1ccc(/C=C/c2noc(-c3ccccc3OC(C)=O)n2)cc1` the figure was 9.61% (inactive); with `CCn1cc(C(=O)N2CCN(Cc3ccc4c(c3)OCO4)CC2)c2cc(OC)c(OC)cc2c1=O`, -0.487% (inactive).
With `COc1ccc(C(=O)NCC2CCCO2)cc1S(=O)(=O)NCc1ccc(Cl)cc1` (centres undefined), the inhibition is -0.644% (inactive).
To `CCN(CC)C(=O)C1=C(C)N(Cc2ccc(F)cc2)C(=O)C(CC(=O)NC2CCCC2)C1` (centres undefined) belongs 5.32% (inactive); to `N#Cc1ccc(OCC(=O)Nc2nc(-c3ccccn3)cs2)cc1`, 23.6% (inactive).
Consider `COc1cccc2c1C(=O)c1c(O)c3c(c(O)c1C2=O)CC(O)(C(C)=NNC(=O)c1ccc(Cl)c(Cl)c1)CC3OC1CC(N)C(O)C(C)O1` (centres undefined), for which the inhibition was 70% (active).
For `COc1ccc(OC)c(NC(=O)C2CCCN2S(=O)(=O)c2ccc3c(c2)CC(C)N3C(C)=O)c1` (centres undefined), the inhibition was 1.47% (inactive).
For the compound `O=C(O)c1cc([N+](=O)[O-])c(Nc2cccc3ccccc23)c([N+](=O)[O-])c1`, the inhibition was 1% (inactive).
With `C[C@@H]1C[C@@H]2O[C@H]2/C=C\C=C\C(=O)Cc2c(Cl)c(O)cc(O)c2C(=O)O1` the figure was 80% (active); with `c1ccc(C(=NNc2nc3ccccc3s2)c2ccccn2)cc1`, 79.1% (active).
Consider `C[C@@H]1CN([C@H](C)CO)C(=O)CCCn2nncc2CO[C@@H]1CN(C)C(=O)OCc1ccccc1`, for which the inhibition was 3.33% (inactive).
To `O=C(C[C@H]1C[C@H]2c3cc(NS(=O)(=O)c4ccc(F)cc4)ccc3O[C@H]2[C@H](CO)O1)NCc1cc(F)ccc1F` belongs 4.21% (inactive).
To `O[C@H]1CN(Cc2cccs2)[C@@H](c2ccc(Cl)cc2)C[C@@H]1n1cc(C2CC2)nn1` belongs -3.9% (inactive).
Take `COc1ccc(-c2c(C#N)cnc(C)c2C)c(O)c1OC`: the inhibition is -4.81% (inactive).
For `NC(=O)C1(Nc2ccc(-c3ccccc3)cc2)CCCC1`, the inhibition was 0.238% (inactive).
Consider `COc1ccc(C2=NOC(COC(=O)c3ccc4ccccc4n3)C2)cc1` (centres undefined), for which the inhibition is 3.2% (inactive).
To `O=C(c1cc(-c2ccc(O)cc2)on1)N1CCCc2ccccc21` belongs 83.9% (active).
In the case of `O=C(NCc1ccccc1Cl)C1CCCN1S(=O)(=O)c1ccc(F)cc1` (centres undefined), the inhibition is 45.2% (active).
To `O=C1CC[C@@H](C(=O)N2CSC[C@@H]2C(=O)Nc2ccc(C(F)(F)F)cc2)N1` belongs -8.12% (inactive).
To `O=S1(=O)CCN(C2CCCCCCCCCCC2)CC1` belongs 3.93% (inactive); to `CNC(=O)C[C@H]1C(=O)N(Cc2ccccc2)C[C@@H]1CSC`, -2.82% (inactive).
To `CCOC(=O)c1cc(-c2sc(NC(=O)c3ccccc3)nc2C)n(Cc2ccccc2)n1` belongs 12.1% (inactive); to `Cc1cccc(-n2ncc3c(=O)[nH]c(SCC(=O)Nc4cc(C)on4)nc32)c1`, -3.93% (inactive); to `Oc1c(CN2CCCC2)cc(COCc2ccccc2)c2cccnc12`, 69% (active).
`CC[C@]1(C(=O)OC)[C@H]2C(=O)N(Cc3ccccc3)C(=O)[C@H]2[C@H]2CN=C(SCc3ccccc3)N21`: the inhibition is -0.0665% (inactive).
Consider `CCC(=O)c1ccc(OCC(O)CN2CCN(c3cccc(C(F)(F)F)c3)CC2)cc1` (centres undefined), for which the inhibition is 1.92% (inactive).
With `CC(Sc1ccc(S(=O)(=O)N2CCN(C)CC2)cn1)C(=O)NC1CCCC(C)C1C` (centres undefined) the figure was -17.5% (inactive); with `CCN1C(=O)[C@H]2[C@@H](c3ccc(C(F)(F)F)cc3)N[C@]3(CCCN(Cc4ccc(Br)cc4)C3=O)[C@H]2C1=O`, 33.7% (inactive).
On to `O=C(Nc1cccc2ccccc12)NC1CC1`, for which the inhibition is -3.72% (inactive).
As to `Cc1ccccc1OS(=O)(=O)c1cccc([N+](=O)[O-])c1`, the inhibition was 0.335% (inactive).
To `O=C(COC(=O)/C=C/c1ccc(Cl)cc1)NC1CCS(=O)(=O)C1` (centres undefined) belongs -1.97% (inactive); to `CCN1CCCC1CNC(=O)c1ccc2c(c1)NC(=O)/C(=C\c1ccccc1F)S2` (centres undefined), -8.19% (inactive).
To `Oc1ccccc1N1CCN(C(=S)NCc2ccccc2)CC1` belongs 0.986% (inactive); to `CC[C@H]1CN2CCc3cc(OC)c(OC)cc3[C@@H]2C[C@@H]1C[C@H]1NCCc2cc(OC)c(OC)cc21`, 89.9% (active); to `COc1ccc(OCC(=O)N2CCN(C(=O)c3cccs3)CC2)cc1`, -13.6% (inactive).
For the compound `O=C(Nc1ccc(N2CCN(C(=O)c3cccs3)CC2)cc1)c1cccnc1Cl`, the inhibition was 6.16% (inactive).
In the case of `COc1ccc(CNc2ncnc3ccccc23)cc1`, the inhibition is 41.7% (active).
To `CCCN=C1N(C)C[C@@H]2[C@@H]3C(=O)N(Cc4ccccc4)C(=O)[C@@H]3[C@](C)(C(=O)OC)N12` belongs -3.21% (inactive).
Take `O=C(OCc1cn([C@@H]2C[C@H](c3ccc(Cl)cc3)N(Cc3cccs3)C[C@H]2O)nn1)c1ccccc1`: the inhibition is 3.08% (inactive).

(Values after PubChem BioAssay AID504558 (Broad Institute, 2011).)
